# Experiments:
# Test in all cases: DAPPL (digital affinity profiling via proximity ligation, sequencing); 10 mM Tris-HCl pH 7.5, 50 mM NaCl, 1 mM DTT, 4% glycerol, room temperature, 30 min; GST-TFs on glutathione beads, 16-mer random dsDNA library, 0.1% formaldehyde crosslink after washing; high values mean tight binding
# Settings in all cases: protein: recombinant; tags: N-terminal GST; dsDNA, one strand shown
# FLI1 = target: T1, FLI1 (Homo sapiens, UniProt Q01543 1-452)
# T1 sequence: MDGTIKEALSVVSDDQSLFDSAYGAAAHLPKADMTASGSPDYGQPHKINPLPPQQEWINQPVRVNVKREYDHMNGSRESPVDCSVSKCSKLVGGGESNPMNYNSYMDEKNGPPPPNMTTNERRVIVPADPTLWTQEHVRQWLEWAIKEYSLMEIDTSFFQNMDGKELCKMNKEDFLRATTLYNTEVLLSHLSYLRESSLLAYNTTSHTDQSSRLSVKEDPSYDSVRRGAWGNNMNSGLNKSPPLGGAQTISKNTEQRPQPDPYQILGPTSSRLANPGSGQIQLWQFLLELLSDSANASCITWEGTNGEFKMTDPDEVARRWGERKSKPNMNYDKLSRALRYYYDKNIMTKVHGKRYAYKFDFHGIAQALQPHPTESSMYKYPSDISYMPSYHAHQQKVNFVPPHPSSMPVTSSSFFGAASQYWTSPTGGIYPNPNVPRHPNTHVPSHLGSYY
# Outline: (§1)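 Human transcription factors fused to GST were expressed in yeast, captured on glutathione beads, given DNA barcodes and pooled with a GST-only negative control. Pools were incubated with 200 nmole of a 16-mer random double-stranded DNA library in Tris/NaCl/DTT/glycerol buffer at room temperature for 30 min. They were then washed, crosslinked with 0.1% formaldehyde, proximity-ligated (BsaI/T4 ligase, 1 h, 37 °C), PCR-amplified and sequenced on an Illumina NextSeq500. Binding signal is each 6-mer's read frequency for a factor divided by its frequency for the GST control.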
# ELK1 = target: T2, ELK1 (Homo sapiens, UniProt P19419 1-428)
# T2 sequence: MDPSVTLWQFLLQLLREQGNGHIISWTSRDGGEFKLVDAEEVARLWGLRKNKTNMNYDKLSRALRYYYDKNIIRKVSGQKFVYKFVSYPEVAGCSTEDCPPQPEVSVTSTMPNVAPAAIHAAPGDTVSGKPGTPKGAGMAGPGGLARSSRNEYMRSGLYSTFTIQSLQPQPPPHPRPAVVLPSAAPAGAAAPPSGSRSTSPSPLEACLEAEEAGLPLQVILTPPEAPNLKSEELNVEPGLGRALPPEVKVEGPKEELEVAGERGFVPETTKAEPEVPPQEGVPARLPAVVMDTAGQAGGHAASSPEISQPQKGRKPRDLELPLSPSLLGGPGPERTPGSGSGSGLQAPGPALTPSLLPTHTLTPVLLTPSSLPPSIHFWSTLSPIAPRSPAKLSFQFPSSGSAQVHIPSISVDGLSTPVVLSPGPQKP
# Outline: as §1
# GABPA = target: T3, GABPA (Homo sapiens, UniProt Q06546 1-454)
# T3 sequence: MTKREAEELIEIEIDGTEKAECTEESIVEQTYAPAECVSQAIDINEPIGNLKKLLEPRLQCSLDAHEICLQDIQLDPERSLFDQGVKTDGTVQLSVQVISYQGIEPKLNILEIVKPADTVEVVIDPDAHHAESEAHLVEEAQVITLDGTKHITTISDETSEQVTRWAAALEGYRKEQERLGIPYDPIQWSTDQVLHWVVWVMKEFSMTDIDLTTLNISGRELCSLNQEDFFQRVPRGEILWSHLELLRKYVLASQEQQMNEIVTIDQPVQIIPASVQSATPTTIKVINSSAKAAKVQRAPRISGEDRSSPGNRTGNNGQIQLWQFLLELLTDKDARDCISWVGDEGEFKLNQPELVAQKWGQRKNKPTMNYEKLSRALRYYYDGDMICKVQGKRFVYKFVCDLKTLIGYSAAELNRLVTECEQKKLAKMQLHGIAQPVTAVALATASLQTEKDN
# Outline: as §1
# ERG = target: T4, ERG (Homo sapiens, UniProt P11308 1-479)
# T4 sequence: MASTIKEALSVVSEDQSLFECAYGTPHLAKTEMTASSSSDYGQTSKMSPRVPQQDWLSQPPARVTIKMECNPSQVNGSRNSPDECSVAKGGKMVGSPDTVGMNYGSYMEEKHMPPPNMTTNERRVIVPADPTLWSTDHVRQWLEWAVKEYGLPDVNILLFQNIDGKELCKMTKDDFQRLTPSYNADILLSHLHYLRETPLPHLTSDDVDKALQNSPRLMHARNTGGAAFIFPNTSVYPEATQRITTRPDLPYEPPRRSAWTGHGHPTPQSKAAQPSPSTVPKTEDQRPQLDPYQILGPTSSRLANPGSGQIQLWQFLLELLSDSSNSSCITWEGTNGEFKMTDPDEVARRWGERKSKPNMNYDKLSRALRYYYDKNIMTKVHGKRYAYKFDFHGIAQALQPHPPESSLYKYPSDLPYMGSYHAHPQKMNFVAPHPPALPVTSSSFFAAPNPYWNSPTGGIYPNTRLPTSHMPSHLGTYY
# Outline: as §1
# ELF1 = ELF1 (Homo sapiens, UniProt P32519 1-619)
# ELF1, sequence (P32519 whole entry): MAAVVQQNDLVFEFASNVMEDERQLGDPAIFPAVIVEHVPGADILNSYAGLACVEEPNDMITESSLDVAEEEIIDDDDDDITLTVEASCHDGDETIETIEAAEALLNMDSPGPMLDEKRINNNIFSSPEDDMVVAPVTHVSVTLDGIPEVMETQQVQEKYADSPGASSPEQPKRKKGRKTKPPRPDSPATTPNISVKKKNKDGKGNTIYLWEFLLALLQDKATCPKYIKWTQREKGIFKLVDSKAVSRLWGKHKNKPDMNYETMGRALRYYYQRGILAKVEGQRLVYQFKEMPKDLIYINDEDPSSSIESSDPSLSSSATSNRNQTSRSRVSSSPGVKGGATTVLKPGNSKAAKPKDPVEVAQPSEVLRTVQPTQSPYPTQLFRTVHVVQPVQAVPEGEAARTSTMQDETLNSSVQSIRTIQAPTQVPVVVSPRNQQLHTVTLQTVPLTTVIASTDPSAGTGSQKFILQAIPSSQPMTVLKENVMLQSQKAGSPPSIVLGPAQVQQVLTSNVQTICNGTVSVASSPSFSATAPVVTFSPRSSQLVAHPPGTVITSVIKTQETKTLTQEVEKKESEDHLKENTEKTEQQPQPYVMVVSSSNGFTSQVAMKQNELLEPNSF
# Outline: as §1
# EHF = target: T5, EHF (Homo sapiens, UniProt Q9NZC4 1-300)
# T5 sequence: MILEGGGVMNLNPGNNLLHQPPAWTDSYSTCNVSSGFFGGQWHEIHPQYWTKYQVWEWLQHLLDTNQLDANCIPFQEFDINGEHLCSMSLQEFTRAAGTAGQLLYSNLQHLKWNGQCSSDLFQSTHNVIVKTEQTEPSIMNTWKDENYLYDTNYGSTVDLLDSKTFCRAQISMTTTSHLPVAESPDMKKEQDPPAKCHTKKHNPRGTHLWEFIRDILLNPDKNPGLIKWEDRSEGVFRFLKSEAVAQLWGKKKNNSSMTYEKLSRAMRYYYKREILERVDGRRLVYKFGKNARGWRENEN
# Outline: as §1
# SPI1 = SPI1 (Homo sapiens, UniProt P17947 1-270)
# Outline: as §1
# SPIB = SPIB (Homo sapiens, UniProt Q01892 1-262)
# SPIB, sequence (Q01892 whole entry): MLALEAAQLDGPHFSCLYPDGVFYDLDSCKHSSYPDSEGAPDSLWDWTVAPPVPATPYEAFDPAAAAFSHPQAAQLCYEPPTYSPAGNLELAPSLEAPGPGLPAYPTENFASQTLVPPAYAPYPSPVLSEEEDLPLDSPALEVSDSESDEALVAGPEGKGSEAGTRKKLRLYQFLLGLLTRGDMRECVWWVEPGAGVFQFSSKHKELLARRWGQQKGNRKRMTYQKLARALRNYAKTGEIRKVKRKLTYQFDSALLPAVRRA
# Outline: as §1
# ELK3 = target: T6, ELK3 (Homo sapiens, UniProt P41970 1-407)
# T6 sequence: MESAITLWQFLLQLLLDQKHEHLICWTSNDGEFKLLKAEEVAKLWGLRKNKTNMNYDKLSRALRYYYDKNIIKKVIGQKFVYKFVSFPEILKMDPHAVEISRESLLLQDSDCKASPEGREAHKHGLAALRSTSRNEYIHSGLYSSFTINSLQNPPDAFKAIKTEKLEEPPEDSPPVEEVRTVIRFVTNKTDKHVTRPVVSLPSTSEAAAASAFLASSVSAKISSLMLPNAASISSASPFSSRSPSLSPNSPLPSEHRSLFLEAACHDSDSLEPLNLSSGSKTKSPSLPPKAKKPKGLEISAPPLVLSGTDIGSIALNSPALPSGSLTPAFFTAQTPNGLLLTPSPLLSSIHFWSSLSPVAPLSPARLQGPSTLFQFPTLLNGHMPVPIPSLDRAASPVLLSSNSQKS
# Outline: as §1
Sequence,binding signal (FLI1),binding signal (ELK1),binding signal (GABPA),binding signal (ERG),binding signal (ELF1),binding signal (EHF),binding signal (SPI1),binding signal (SPIB),binding signal (ELK3)
CCAAAC,"1.02 fold enrichment (6-mer frequency, TF over GST control)","1.13 fold enrichment (6-mer frequency, TF over GST control)","1.15 fold enrichment (6-mer frequency, TF over GST control)","1.11 fold enrichment (6-mer frequency, TF over GST control)","1.16 fold enrichment (6-mer frequency, TF over GST control)","1.07 fold enrichment (6-mer frequency, TF over GST control)","1.06 fold enrichment (6-mer frequency, TF over GST control)","1.06 fold enrichment (6-mer frequency, TF over GST control)","1.15 fold enrichment (6-mer frequency, TF over GST control)"
CACGAC,"1.27 fold enrichment (6-mer frequency, TF over GST control)","1.29 fold enrichment (6-mer frequency, TF over GST control)","1.33 fold enrichment (6-mer frequency, TF over GST control)","1.22 fold enrichment (6-mer frequency, TF over GST control)","1.21 fold enrichment (6-mer frequency, TF over GST control)","1.28 fold enrichment (6-mer frequency, TF over GST control)","1.14 fold enrichment (6-mer frequency, TF over GST control)","1.23 fold enrichment (6-mer frequency, TF over GST control)","1.29 fold enrichment (6-mer frequency, TF over GST control)"
TCTCGC,"1.82 fold enrichment (6-mer frequency, TF over GST control)","1.75 fold enrichment (6-mer frequency, TF over GST control)","1.88 fold enrichment (6-mer frequency, TF over GST control)","1.72 fold enrichment (6-mer frequency, TF over GST control)","1.77 fold enrichment (6-mer frequency, TF over GST control)","1.65 fold enrichment (6-mer frequency, TF over GST control)","1.69 fold enrichment (6-mer frequency, TF over GST control)","1.64 fold enrichment (6-mer frequency, TF over GST control)","1.72 fold enrichment (6-mer frequency, TF over GST control)"
TGTGAC,"1.05 fold enrichment (6-mer frequency, TF over GST control)","1.09 fold enrichment (6-mer frequency, TF over GST control)","1.15 fold enrichment (6-mer frequency, TF over GST control)","1.08 fold enrichment (6-mer frequency, TF over GST control)","1.16 fold enrichment (6-mer frequency, TF over GST control)","1.01 fold enrichment (6-mer frequency, TF over GST control)","1.17 fold enrichment (6-mer frequency, TF over GST control)","1.22 fold enrichment (6-mer frequency, TF over GST control)","1.1 fold enrichment (6-mer frequency, TF over GST control)"
GTAACA,"1.24 fold enrichment (6-mer frequency, TF over GST control)","1.1 fold enrichment (6-mer frequency, TF over GST control)","1.05 fold enrichment (6-mer frequency, TF over GST control)","1.06 fold enrichment (6-mer frequency, TF over GST control)","1.13 fold enrichment (6-mer frequency, TF over GST control)","1.21 fold enrichment (6-mer frequency, TF over GST control)","1.12 fold enrichment (6-mer frequency, TF over GST control)","1.03 fold enrichment (6-mer frequency, TF over GST control)","1.19 fold enrichment (6-mer frequency, TF over GST control)"
TCCAAA,"1.08 fold enrichment (6-mer frequency, TF over GST control)","1.18 fold enrichment (6-mer frequency, TF over GST control)","1.31 fold enrichment (6-mer frequency, TF over GST control)","1.19 fold enrichment (6-mer frequency, TF over GST control)","1.18 fold enrichment (6-mer frequency, TF over GST control)","1.1 fold enrichment (6-mer frequency, TF over GST control)","1.12 fold enrichment (6-mer frequency, TF over GST control)","1.17 fold enrichment (6-mer frequency, TF over GST control)","1.17 fold enrichment (6-mer frequency, TF over GST control)"
CCCTTG,"1.14 fold enrichment (6-mer frequency, TF over GST control)","1.21 fold enrichment (6-mer frequency, TF over GST control)","1.24 fold enrichment (6-mer frequency, TF over GST control)","1.23 fold enrichment (6-mer frequency, TF over GST control)","1.3 fold enrichment (6-mer frequency, TF over GST control)","1.22 fold enrichment (6-mer frequency, TF over GST control)","1.16 fold enrichment (6-mer frequency, TF over GST control)","1.19 fold enrichment (6-mer frequency, TF over GST control)","1.2 fold enrichment (6-mer frequency, TF over GST control)"
CACCAT,"1.2 fold enrichment (6-mer frequency, TF over GST control)","1.16 fold enrichment (6-mer frequency, TF over GST control)","1.06 fold enrichment (6-mer frequency, TF over GST control)","1.08 fold enrichment (6-mer frequency, TF over GST control)","1.14 fold enrichment (6-mer frequency, TF over GST control)","1.12 fold enrichment (6-mer frequency, TF over GST control)","1.03 fold enrichment (6-mer frequency, TF over GST control)","1 fold enrichment (6-mer frequency, TF over GST control)","1.22 fold enrichment (6-mer frequency, TF over GST control)"

# — paper PMC7862700, “An all-to-all approach to the identification of sequence-specific readers for epigenetic DNA modifications on cytosine”
